Test results as given in PubChem BioAssay AID1159580 (chemical genetic matrix, 2015).
Where “and” joins values, the source holds several entries; their conditions need not be identical. Identical values can stand only once. The campaign covered roughly 5,500 compounds. About 2,000 (36%) were called active. Roughly 18% stayed inconclusive and do not appear here. No stated cut-off is given here; in the data, active means normalized growth mostly below about 0.91 (no sharp cut-off); inconclusive means no clear call, values can overlap the other calls; inactive means mostly above about 0.92. This is one part of the list.

Test: chemical genetic growth profiling, strain panel (AID 1159580);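 further: tested at 20 µM; growth read once vehicle control cultures reached saturation at 30 °C; 1 = growth at the plate median or of vehicle wells; lower values mean less growth of the strain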
Conditions: S. cerevisiae deletion strains, growth OD

Measured: normalized growth

NCCCC[C@H](N[C@@H](CCc1ccccc1)C(=O)O)C(=O)N1CCC[C@H]1C(=O)O
inactive: locus YAL021C, strain ccr4, active compounds read low 1.01 | locus YAL026C, strain drs2, active compounds read low 1.02 | locus YAL030W, strain snc1, active compounds read low 0.978 | locus YBL061C, strain skt5, active compounds read low 1.01 | locus YBR009C, strain hhf1, active compounds read low 0.98 | locus YBR021W, strain FUR4, active compounds read low 1.01 | locus YBR023C, strain chs3, active compounds read low 0.998 | locus YBR171W, strain sec66, active compounds read low 1.02 | locus YBR229C, strain ROT2, active compounds read low 0.962 | locus YBR231C, strain swc5, active compounds read low 1.01 | locus YBR279W, strain paf1, active compounds read low 0.998 | locus YCL011C, strain gbp2, active compounds read low 0.997 | locus YCL016C, strain dcc1, active compounds read low 0.99 | locus YCL029C, strain bik1, active compounds read low 0.992 | locus YCL069W, strain vba3, active compounds read low 1.03 | locus YCR088W, strain abp1, active compounds read low 1.03 | locus YDL005C, strain med2, active compounds read low 1.03 | locus YDL035C, strain GPR1, active compounds read low 0.995 | locus YDL040C, strain nat1, active compounds read low 0.998 | locus YDL074C, strain BRE1, active compounds read low 0.932 | locus YDL101C, strain DUN1, active compounds read low 0.982 | locus YDL134C, strain PPH21, active compounds read low 1 | locus YDL185W, strain tfp1, active compounds read low 0.989 | locus YDL192W, strain arf1, active compounds read low 0.992 | locus YDR001C, strain nth1, active compounds read low 1.01 | locus YDR069C, strain doa4, active compounds read low 0.935 | locus YDR101C, strain arx1, active compounds read low 0.995 | locus YDR137W, strain rgp1, active compounds read low 0.994 | locus YDR150W, strain NUM1, active compounds read low 0.99 | locus YDR159W, strain sac3, active compounds read low 0.923 | locus YDR162C, strain NBP2, active compounds read low 0.994 | locus YDR195W, strain ref2 0.987 | locus YDR297W, strain sur2, active compounds read low 0.979 | locus YDR318W, strain mcm21, active compounds read low 1 | locus YDR334W, strain swr1, active compounds read low 1.01 | locus YDR335W, strain msn5, active compounds read low 0.972 | locus YDR388W, active compounds read low 0.993 | locus YDR392W, strain spt3, active compounds read low 1.01 | locus YDR502C, strain sam2, active compounds read low 0.999 | locus YEL003W, strain gim4, active compounds read low 1.02 | locus YEL037C, strain rad23, active compounds read low 1.01 | locus YEL061C, strain CIN8 (second series), active compounds read low 1.02 | locus YEL061C, strain CIN8, active compounds read low 0.978 | locus YER015W, strain faa2, active compounds read low 1 | locus YER016W, strain bim1, active compounds read low 0.997 | locus YER110C, active compounds read low 0.989 | locus YER111C, strain swi4, active compounds read low 1.02 | locus YER155C, strain BEM2 (second series), active compounds read low 0.994 | locus YER155C, strain BEM2, active compounds read low 0.996 | locus YER167W, strain BCK2, active compounds read low 0.989 | locus YFR010W, strain ubp6, active compounds read low 1.01 | locus YGL078C, strain dbp3, active compounds read low 1 | locus YGL086W, strain mad1, active compounds read low 0.982 | locus YGL167C, strain pmr1, active compounds read low 1.01 | locus YGL173C, strain kem1, active compounds read low 1.04 | locus YGL227W, strain vid30, active compounds read low 1.01 | locus YGL240W, strain doc1, active compounds read low 0.92 | locus YGL248W, strain PDE1, active compounds read low 0.966 | locus YGL253W, strain hxk2, active compounds read low 0.971 | locus YGR135W, strain pre9, active compounds read low 1.01 | locus YGR252W, strain gcn5, active compounds read low 1.02 | locus YHR013C, strain ard1, active compounds read low 1.01 | locus YHR027C, strain rpn1, active compounds read low 0.985 | locus YHR030C, strain SLT2, active compounds read low 0.996 and 1.03 | locus YHR079C, strain IRE1 (second series), active compounds read low 0.999 | locus YHR079C, strain IRE1, active compounds read low 1.05 | locus YHR094C, strain hxt1, active compounds read low 0.995 | locus YHR129C, strain ARP1, active compounds read low 0.997 | locus YHR142W, strain chs7, active compounds read low 1.03 | locus YHR200W, strain rpn10, active compounds read low 1 | locus YIL066C, strain RNR3, active compounds read low 0.973 | locus YIL073C, strain SPO22, active compounds read low 1.06 | locus YIL125W, strain kgd1, active compounds read low 0.993 | locus YIR030C, strain dcg1, active compounds read low 0.993 | locus YJL092W, strain hpr5, active compounds read low 1.02 | locus YJL095W, strain BCK1 (second series), active compounds read low 0.972 | locus YJL095W, strain BCK1, active compounds read low 0.968 and 1.01 | locus YJL115W, strain asf1, active compounds read low 1.01 | locus YJL129C, strain trk1, active compounds read low 1.04 | locus YJL134W, strain LCB3, active compounds read low 0.994 | locus YJL154C, strain vps35, active compounds read low 1.03 | locus YJL164C, strain tpk1, active compounds read low 1.02 | locus YJL166W, strain qcr8, active compounds read low 0.989 | locus YJL168C, strain set2, active compounds read low 0.995 | locus YJL187C, strain SWE1 (second series), active compounds read low 0.971 | locus YJR043C, strain POL32, active compounds read low 0.986 | locus YJR066W, strain TOR1, active compounds read low 0.969 | locus YJR075W, strain HOC1, active compounds read low 0.979
